# Laboratory results from PubChem BioAssay (NCI).
# The panel holds about 83,000 compounds, 20% with a hit somewhere; the sample as a whole holds those more often.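 Growth was measured after 48 h exposure to one concentration of compound in 96-well plates. Values under 10 count as active.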 A number with no mark means an inactive call. Calls of active or inactive are those of the source.
# Tested on: HL-60(TB) leukemia
# Experiment: NCI-60 one-dose screen, 48 h (100 = growth as untreated, 0 = no growth, -100 = all killed)
# Settings: 10 µM unless noted
row,Structure (SMILES),growth
1,CC(=O)C1N=NCC1c1ccccc1 (stereo not given),96.8%
2,c1ccc(Cn2nc3c(c2-c2ccccc2)-c2oncc2CC3)cc1,92.2%
3,C=CCOc1ccc(Cl)cc1Cl,20.5%
4,COP(=O)(OC)C(c1ccccc1)(c1ccccc1)c1ccccc1,45.3%
5,CCCCN(C=S)CCCC,104%
6,O=C1c2ccc3c4c(ccc(c24)C(=O)N1CCCNCc1ccccc1Cl)C(=O)N(CCCNCc1ccccc1Cl)C3=O,-55.9% (active)
7,Cc1ccc(C)n1-c1ccccc1-n1c(C)ccc1C,82.2%
8,O=C(/C=C(\Nc1ccccc1)c1ccccc1)c1cn(-c2ccc([N+](=O)[O-])cc2)nn1,114%
9,Cc1ccc(C(F)(F)F)cc1N1CCN(C(=O)[C@H]2C[C@H]2c2ccc(C(F)(F)F)nc2)CC1,81.8%
10,Nc1nc2ncc(CCNc3ccc(C(=O)O)cc3)nc2c(=O)[nH]1,58.2%
11,COC(=O)Nc1nc2ccc(S(=O)c3ccccc3)cc2[nH]1 (stereo not given),22.7%
12,COc1cc2c(cc1OC)C(=O)C(Br)CC2 (stereo not given),27.3%
13,Oc1ccccc1O,55.8%
14,CCCCCCCCNC(=O)[C@@H](N)CSCOC(C)=O,83.6%
15,Cc1nn(-c2ccccc2)c(Oc2c(Cl)cccc2Cl)c1/C=N/N=c1\sc2ccccc2n1C,43.1%
16,O=[N+]([O-])c1c(F)cccc1Nc1cccc(F)c1,100%
17,CC(=O)C1Cc2ccccc2C1=O (stereo not given),97.4%
18,CC(=O)Nc1ccc(C(=O)COc2cccc(/C=C3\CCc4ccccc4C3=O)c2)cc1,89.2%
19,COC(=O)C1(C(=O)OC)C2C(=O)C3C(C21)C3(C(=O)OC(C)(C)C)C(=O)OC(C)(C)C (stereo not given),96.6%
20,Cc1c(F)cccc1NC(=O)c1sc2nc3c(cc2c1N)CCCCC3,6.49% (active)

row,Structure (SMILES),growth
1,COc1ccc2nc(NC(=O)c3cccnc3Nc3cc(OC)c(OC)c(OC)c3)sc2c1,51.8%
2,O=C(/C=C/c1cccnc1)c1ccccc1,89.8%
3,Cc1nc(NC(=S)Nc2ccc(F)cc2)sc1C(=O)NNC(=S)Nc1ccc(F)cc1,48.3%
4,N#Cc1nc2c(S(=O)(=O)c3ccccc3)c(N)n(Cc3cccnc3)c2nc1C#N,53%
5,Nc1nc(Nc2cccc(F)c2)nc2ccccc12,28.6%
6,CC(C)(C)c1nn(-c2ccccc2)c2c1CC1(CN2Cc2ccc(Cl)cc2)C(=O)c2ccccc2C1=O,90.8%
7,Cc1cccc2c1NC(=O)[C@@]21[C@H](C(=O)c2ccccc2)[C@]2(C(=O)Nc3ccccc32)[C@H]2CCCN21,14.6% [100 µM]
8,CCNc1ncnc2c1cnn2C1CCCO1 (stereo not given),92.5%
9,O=C(O)C(C(=O)O)c1cccc2ccccc12,98.6%
10,CC(C)COc1nc2c(c(=O)n(C)c(=O)n2C)n1C,97%
11,FC(F)(F)c1ccc(-c2cnc(Cl)nc2N2CCC3(CC2)OCCO3)cc1,83.6%
12,COc1cc(-c2nc(N)n(CC(=O)Nc3ccc(/C(C)=N\O)cc3)n2)cc(OC)c1OC,91.6%
13,Cc1cc(C)c(NC(=O)c2sc3nc4c(cc3c2N)CCCCCC4)c(C)c1,-20.2% (active)
14,O=C(c1ccccc1)C(CCc1ccccn1)CCc1ccccn1,107%
15,COc1ccc(-c2cc(-c3ccccc3)nc(SCCCCCCC(=O)NO)n2)cc1,8.06% (active)
16,CCCCCCCCCCCCNC(=O)N[C@H](C(=O)N[C@H]1/C=C/OCCNC(=O)/C=C/[C@H](C(C)C)NC1=O)C(C)C,93.8%
17,Cc1ccc(/C=C(\C#N)c2cc3ccccc3[nH]2)cc1,22.8%
18,O=C(/C(=C/c1ccc([N+](=O)[O-])cc1)c1ccccc1)c1ccccc1,16.9%
19,Nc1ccccc1-c1ccc([N+](=O)[O-])cc1,14.2%
20,COc1ccc(/C=C2\COc3ccc(O)c(O)c3C2=O)cc1OC,-28.7% (active)
